Screening data (PubChem)
Hits are enriched below; roughly 6.2% of the tested compounds scored in any of these assays.
ATXN2 expr inh – inhibitors of ATXN2 expression. HEK-293 ATXN2-luciferase reporter, luminescence, 24 h. Potency, µM (series often up to 57 µM), inactives show at the top dose activity change, negative = inhibition, usual class: inhibitors. actives 0.72% (n = 360,000). AID 1745845; note: % is set by controls: 0 for no effect and ±100 for the full control effect; nearly all actives have a fitted effect of over 55% in size
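ATXN2-luciferase reporter cells (luciferase flanked by upstream and downstream ATXN2 gene portions) were treated 24 h at 37 °C with compounds at up to 57 uM. SteadyGlo luminescence gave expression; GF-AFC fluorescence gave viability.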
HT1080NT lethal – kills 2HG-producing HT-1080-NT fibrosarcoma cells | actives 1.6% (n = 360,000) | AID 686970 | HT-1080-NT fibrosarcoma viability, CellTiter-Glo ATP luminescence, 48 h | Potency, µM (titrated, usually from 46.1 µM), for inactives: at the highest dose activity, negative = less viability, actives largely listed as cytotoxic;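 note: NT is the 2HG producing partner of a matched IDH1 knockdown line; 0% = DMSO-treated cells and -100% = media-only wells without cells; nearly all actives have a fitted effect of over 55% in size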
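Luminescent CellTiter-Glo readout after 48 hours of compound exposure at 37 degrees C defined viability of HT-1080-NT cells. Activity was normalized to DMSO wells and cell-free media wells; concentration-response curves were fitted and assigned curve classes.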
KB-V1 cytotox – KB-V1 MDR subline cytotoxicity | KB-V1 MDR cells viability, CellTiter-Glo, 72 h | Potency, µM (series often up to 46.1 µM), most hits filed as cytotoxic | AID 1347076 | actives 3.4% (n = 400,000); note: % is set by controls: 0 for no effect and ±100 for the full control effect; nearly all actives have a fitted effect of over 60% in size
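In this primary screen, KB-V1 cells overexpressing P-gp are incubated with library compounds (lowest to highest concentration) for 72 h at 37 degrees C before a luminescent ATP viability read.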
HT1080 IDH1KD tx – HT-1080 IDH1 knockdown cell toxicity (counter line); actives 2% (n = 360,000); HT-1080 IDH1 knockdown viability, ATP luminescence, 48 h; Potency, µM (titrated, usually from 46.1 µM), inactives show top-dose activity, negative = toxicity, actives largely listed as cytotoxic;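 note: 0% = DMSO wells and -100% = cell-free medium wells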
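HT-1080-IDH1KD cells (IDH1 knocked down), 750/well in RPMI with 5% FBS, treated with compound 48 h at 37 degrees C. Viability by CellTiter-Glo luminescence, normalised to DMSO and no-cell wells; concentration-response curves classed.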
KB-3-1 cytotox – kills parental KB-3-1 adenocarcinoma cells | KB-3-1 viability, CellTiter-Glo ATP luminescence, 72 h | Potency, µM (titrated, usually from 46.1 µM), most hits filed as cytotoxic | actives 1.4% (n = 400,000) | AID 1347075; note: % is set by controls: 0 for no effect and ±100 for the full control effect; nearly all actives have a fitted effect of over 60% in size
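Using CellTiter-Glo luminescence, growth of non-resistant KB-3-1 adenocarcinoma cells is assessed 72 h after pin-tool compound addition at 37 °C. Normalized responses across the concentration series yield fitted curves.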
S2 tox – cell viability loss in ATXN counter-screen; Potency, µM (series often up to 56.7 µM), most hits filed as cytotoxic; S2 cells (HEK-293 line with an ATXN2-luciferase reporter) viability, CellTiter-Fluor protease fluorescence, 24 h; actives 0.49% (n = 400,000); note: nearly all actives have a fitted effect of over 40% in size
Numbers without * were called inactive; i = inactive; ? = inconclusive; / = not tested or not shown. Calls come from the whole dose curve; as a rule, active = well fitted curve in the direction sought with a large enough effect; inconclusive = small, poorly fitted or top-dose-only effect, or another doubt; inactive = no such curve, though single readings can be large; an effect the other way counts as inactive or inconclusive. Potency is the fitted concentration of half-maximal effect.

SMILES | ATXN2 expr inh | HT1080NT lethal | KB-V1 cytotox | HT1080 IDH1KD tx | KB-3-1 cytotox | S2 tox
COC(=O)c1[nH]c2c(c1C)C(=O)CC(c1cc(OC)ccc1OC)C2 (configuration not stated) | -9% | ? | 5.2µM* | 21µM* | 3.7µM* | ?
Cc1ccc(S(=O)(=O)CCSc2nc(C)cc(C(F)(F)F)c2C#N)cc1 | -19% | ? | 13µM* | ? | 18µM* | i
O=C(OCC(=O)N1CCc2ccccc21)c1c2c(nc3ccccc13)CCCCC2 | ? | 10% | 4.6µM* | 6% | ? | ?
CCN(CC(=O)NCc1ccc(F)cc1)C(=O)COc1ccc2ccccc2c1 | 10% | -4% | 15µM* | 2% | i | i
O=C(NCCC(=O)N1CCN(c2cccc(Cl)c2)CC1)c1ccc(Br)cc1 | -18% | -3% | 23µM* | ? | i | i
Cc1cc(C)n(CCC(=O)N/N=C/c2ccccc2O)n1 | ? | -20% | 8.2µM* | -24% | ? | ?
Cc1ccccc1-c1noc(-c2ccc(NC3CCCC3)c([N+](=O)[O-])c2)n1 | 3% | / | ? | / | i | i
OC(c1ccc(-c2ccccc2)cc1)c1ncc(-c2ccc(C(F)(F)F)cc2)[nH]1 (configuration not stated) | ? | ? | i | ? | i | ?
COc1cc(CN2CCN(Cc3ccc([N+](=O)[O-])cc3)CC2)c([N+](=O)[O-])cc1OC | / | -2% | i | -20% | ? | i
CCCOc1ccc(Br)cc1CSC(=N)N | ? | -28% | i | ? | 8.2µM* | i
CCCCSc1nc(C)cc(SCC(=O)N/N=C/c2cccc(OC)c2O)n1 | 7.1µM* | ? | i | ? | ? | ?
CCC(C)c1ccccc1NC(=O)c1cc2cccc([N+](=O)[O-])c2[nH]1 (configuration not stated) | -1% | ? | i | 16µM* | i | ?
CCOC(=O)C1(NC(=O)C2(NC(=O)CN3C(=O)c4ccccc4C3=O)CCCC2)CCCC1 | 2% | 3% | i | 6% | i | i
CCC1CN(C(=O)Nc2cc(Cl)ccc2C(=O)OC)c2ccccc2S1 (configuration not stated) | -8% | / | i | / | i | i
CN(C)CCNc1ncnc2sc(-c3ccccc3)cc12 | ? | ? | i | ? | i | i
COc1ccccc1N=C1SC(C(=O)Nc2cccc(Cl)c2Cl)C(N)=C1C(N)=O (configuration not stated) | -18% | 15µM* | 3.7µM* | ? | ? | ?
CCOC(=O)COc1cccc2c(=O)n(CC(=O)NCc3ccccc3)ccc12 | / | 0.52µM* | 1.6µM* | 0.46µM* | 0.92µM* | ?
COc1cc(/C=N\Nc2nc3ccccc3[nH]2)cc(OC)c1OC | 4% | -24% | 5.8µM* | -20% | i | i
Cc1cccc(-n2c(=O)c3c(c4cc(C)ccc4n3C)n(CC(=O)Nc3ccccc3C(F)(F)F)c2=O)c1 | 12% | / | i | / | i | i
Clc1ccccc1CSc1nncn1NC/C=C/c1ccccc1 | -7% | -2% | 21µM* | -10% | i | i
Cc1nc2nncn2c(NCc2ccc(Cl)cc2)c1C | ? | / | i | / | 2.6µM* | ?
O=C(CN(Cc1ccccc1)S(=O)(=O)c1ccccc1)N/N=C/c1ccc2c(c1)OCO2 | -12% | ? | i | ? | i | i
C[C@H]1CN([C@@H](C)CO)S(=O)(=O)c2ccc(C#Cc3ccccn3)cc2O[C@H]1CN(C)Cc1ccc(F)cc1 | 4% | 17% | i | 10% | i | i
O=C(c1ccco1)N1CCCN(C(=O)c2ccco2)CC1 | 6% | 16% | i | 6% | i | i
